# Experimental data as given in PubChem BioAssay AID504397 (Broad Institute, 2011).
# Measured potencies and affinities stand elsewhere. The source made the active and inactive calls. No rule for the calls is given here.
# Experiment: mammalian cell cytotoxicity, dose response, cytotoxicity control, plate reader, cherry-pick samples (AID 504397)
compound,measurement,value
CCOC(=O)[C@@H]1[C@H]2COc3ccc(Br)cc3[C@@H]2N2C(=O)N(c3cccc(C)c3)C(=O)[C@]12C,outcome,inactive
